BJeLR viab HTS – BJeLR cell viability loss, primary screen, luminescence, CellTiterGlo ATP; 0.64% of 30,000 active; BJeLR fibroblasts viability, 48 h; HRASV12, hTERT and SV40 LT/ST transformed; viability loss activity score, % (concentration not given with the values); AID 2275, 2010; in the data active means viability loss activity score above about 50%;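 further: higher score means fewer live cells and less ATP luminescence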
A1 inhib – inducers of caspase activity in MEF A1-2A-BIM cells, primary screen, A1 inhibitor project, cell-based, CaspaseGlo luminescence. caspase-Glo luminescence, 3 h; percent of clofoctol signal, DMSO as zero. caspase activation, % (concentration not given with the values). 0.51% of 21,000 active. AID 2241, 2010;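 active means most replicate scores above 10, or exactly half above 10 with mean activity above 10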;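 further: effector caspase 3 and 7 activity cleaving a DEVD luciferin substrate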
Active calls of the source: *; . = not tested or not shown. A selection: hits, their analogues and other compounds. The true share with any hit is near 0.89%.

SMILES	BJeLR viab HTS	A1 inhib
O=c1oc(-c2ccccn2)nc2ccccc12	-1.5	-4.9
CCOc1ccc(-c2nc3ccc(-c4nc5ccc(N6CCN(C)CC6)cc5[nH]4)cc3[nH]2)cc1	126.0*	-0.2
NS(=O)(=O)c1ccc(CCNC(=O)c2cccn3c(=O)c4cc5ccccc5cc4nc23)cc1	9.7	13.4*
CCOc1ccc2nc(N3CCCCC3)sc2c1	14.5	.
C=C(CO)C(=O)O[C@H]1CC(=C)[C@@H]2CC(=O)[C@H](C)[C@@H]2[C@H]2OC(=O)C(=C)[C@@H]21	68.6*	0.4
CNC(=O)Cn1cc2c(n1)-c1c(oc(C(=O)N3CCCC3)c1C)CC2	-2.4	-0.3
Cc1cc(Sc2nnc(/N=C/N(C)C)s2)c2ccccc2n1	53.7*	-0.1
CNC[C@H]1Oc2ccc(NC(=O)Nc3ccc(F)cc3)cc2C(=O)N([C@H](C)CO)C[C@H]1C	-1.3	-0.1
NCc1ccccc1CC(=O)N[C@@H]1C(=O)N2C(C(=O)O)=C(CSc3nnnn3CC(=O)O)CS[C@H]12	-4.7	0.4
C[C@H](CO)N1C[C@H](C)[C@@H](CN(C)C)Oc2c(NC(=O)C3CCOCC3)cccc2C1=O	-2.6	.
COc1ccc(NC(=O)Nc2cccc3c2O[C@@H](CN(C)Cc2ccc(-c4ccccc4)cc2)[C@H](C)CN([C@H](C)CO)C3=O)cc1	-12.2	.
O=C(CSc1cn(CC(=O)N2CCCC2)c2ccccc12)Nc1ccccc1	5.1	0.5
CCOC(=O)c1c(C)nsc1Nc1cc(C)ccc1C	1.7	0.1
Cc1cc(C)nc(SCC(=O)c2ccccc2)n1	8.7	-0.3
CC(C)C[C@@H](/C=C/S(C)(=O)=O)NC(=O)[C@H](CC(C)C)NC(=O)[C@H](CC(C)C)NC(=O)OCc1ccccc1	116.3*	-2.2
Cn1cc(C2=C(c3cn(CCCSC(=N)N)c4ccccc34)C(=O)NC2=O)c2ccccc21	56.5*	4.1
O=C(NCc1cccnc1)c1ccc(/C=C2\Sc3ccccc3N(Cc3ccccc3F)C2=O)cc1	122.8*	.
COc1ccc2c(c1)CCC(=O)C2	-11.8	-1.3
CCc1nc(N)nc(N)c1-c1ccc(Cl)cc1	77.2*	-0.3
CCCc1c(C(=O)OCC)[nH]c2c1C(=O)CC(c1ccccc1)C2 (stereo not drawn)	2.8	.
C[C@@H]1CN([C@H](C)CO)C(=O)c2cccc(NS(=O)(=O)c3ccc(Cl)cc3)c2O[C@@H]1CN(C)C(=O)Nc1ccc(F)cc1	-13.1	.
Cc1cccc(CCNC(=O)c2cc3c(=O)n(C)c4ccccc4c3s2)c1	0.3	.
CC(C)NC(=O)Nc1cccc2c1O[C@@H](CN(C)Cc1ccc(Cl)c(Cl)c1)[C@H](C)CN([C@H](C)CO)C2=O	-2.9	.
CC1(C)Oc2ccc(C#N)cc2[C@@H](OC2=CC(=O)CC2)[C@@H]1O	2.9	-0.3
CC(=O)N/C(=C/c1ccccc1Br)C(=O)NC1CCCCCC1	-1.0	0.4
CCc1ccc(OCCCn2cc(/C=C3/C(=N)N4C=CSC4=NC3=O)c3ccccc32)cc1	13.4	-0.2
O=C(/C=c1\[nH]/c(=C/c2ccc(F)cc2)c(=O)[nH]c1=O)c1ccccc1	70.2*	11.9*
C/C=C(\C)C(=O)O[C@@H]1[C@@H](OC(C)=O)C2[C@@]3(C)CC[C@H](OC4CC(OC)C(OC5CC(OC)C(OC6CC(OC)C(OC7OC(C)C(OC8OC(CO)C(O)C(O)C8O)C(OC)C7O)C(C)O6)C(C)O5)C(C)O4)CC3=CC[C@@]2(O)[C@@]2(O)CC[C@H](C(C)=O)[C@@]12C (stereo partly drawn)	-13.7	0.9
Cc1ccc(NC(=O)CC(NCCc2ccccc2)C(=O)O)cc1 (stereo not drawn)	-5.3	0.1
CSc1nc2cc(C)nn2c(-c2ccc(C(C)(C)C)cc2)c1C#N	0.6	-0.6

Bioassay records from PubChem.
